# Measured values from PubChem BioAssay (NCATS).
# Values joined by “and” are separate entries in the source; they are usually repeats but may differ in a detail not shown here. Identical values can stand only once. Records with an inconclusive call do not appear. Entries that show only a call come without a potency. Active and inactive are the calls of the source. Unless noted, calls follow the shape of the dose curve; as a rule, active = well fitted curve in the direction sought with a large enough effect; inconclusive = small, poorly fitted or top-dose-only effect, or another doubt; inactive = no such curve, though single readings can be large; an effect the other way counts as inactive or inconclusive.
# Experiments:
# [1] = molecular target: Lysosomal acid glucosylceramidase (Homo sapiens) (UniProt P04062); experiment: Glucocerebrosidase-p2 (AID 348; in the data active = potency below about 10 µM; also: potency is read from the fitted curve at half-maximal effect); conditions: purified GBA, blue fluorogenic substrate, 40 min
# How it was run: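 Normal human glucocerebrosidase (0.2 nM) with blue fluorogenic substrate (80 uM final) in citrate/phosphate pH 5.9 with 10mM sodium taurocholate, 0.01% tween-20; 40 min RT, NaOH/glycine stop; fluorescence Ex 365/Em 440; AC50 from a titration from 0.6 nM upwards.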
# [2] = molecular target: Cytochrome P450 1A2 (Homo sapiens) (UniProt P05177); experiment: p450-cyp1a2 (AID 410; calls by dose curve; also: potency is read from the fitted curve at half-maximal effect); conditions: recombinant CYP1A2, luciferin-ME demethylation, luminescence; series mostly up to 57 µM
# How it was run: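 Read-out is luminescence from luciferin produced by CYP1A2 demethylation of Luciferin-ME (100uM, at Km). Detection reagent stopped the 60 min NADPH-dependent reaction; signals were normalized to 57 uM furafylline.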
# [3] = NFAT Signaling Pathway (AID 444; active = well fitted curve in either direction with a large enough effect, not every such curve was filed as active;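 also: carbachol stimulus at about its EC50 of 1 µM final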); conditions: Jurkat NFAT-bla M1, carbachol, beta-lactamase ratio, 5 h; at 7.69 µM (top of the series) unless noted
# How it was run: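 Read-out: CCF4 FRET ratio (460 nm/530 nm) after 1 h RT dye loading, used for %activity and AC50 from titration series. Cells: Jurkat NFAT-β-lactamase/M1 line, treated with compound plus 1 uM carbachol for 5 h, 37 °C.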
# [4] = Stat Signaling Pathway (AID 446; active = well fitted curve in either direction with a large enough effect, not every such curve was filed as active;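 also: ME-180 cervical cancer cells given 40 pM IL-6 alongside compound; SIE-controlled beta-lactamase reporter measured as 460/530 nm FRET emission ratio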); conditions: ME-180 (cervical carcinoma) SIE beta-lactamase reporter, IL-6 stimulated, 5 h; at 7.69 µM (top of the series) unless noted
# How it was run: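 Normalization used AC90 stimulation (300 pM IL-6) and AC90 inhibition (125 nM pan-JAK inhibitor at 40 pM IL-6). The underlying signal is SIE-driven beta-lactamase in ME-180 cells after 5 h IL-6 exposure with compound.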
# [5] = molecular target: Glucocorticoid receptor (Homo sapiens) (UniProt P04150); experiment: GR-EFC Redistribution (AID 451; calls by dose curve; also: potency is read from the fitted curve at half-maximal effect); conditions: CHO-K1 GR-EFC translocation, beta-gal luminescence, 2 h
# How it was run: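 Translocation of GR-ED fusion to nuclear EA restores b-gal, read by luminescence after 1 h room-temperature detection. Engineered CHO-K1 biosensor cells, 1,000/well, exposed 2 h at 37 C to titrations up to 46 uM final.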
# [6] = molecular target: Mitogen-activated protein kinase 10 (Mus musculus) (UniProt Q61831); experiment: JNK3 AlphaScreen Assay (AID 530; active = well fitted curve in either direction with a large enough effect, not every such curve was filed as active;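 also: kinase came from lysate of stimulated human HepG2 cells; signal reports phosphorylation of biotinylated GST-cJun 1-79 at Ser73 with 10 µM ATP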); conditions: JNK3 lysate, c-Jun phosphorylation; series mostly up to 57.1 µM
# How it was run: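 Kinase buffer: 20 mM Tris-HCl pH 7.6, 10 mM MgCl2, 1 mM DTT, 0.1 mM Na3VO4, 0.01% Tween-20; ATP 10 uM. Substrate biotin-GST-cJun(1-79), enzyme from activated HepG2 lysates. Detection by Ser73 phospho-antibody AlphaScreen.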
# [7] = molecular target: 3',5'-cyclic-AMP phosphodiesterase 4B (Homo sapiens) (UniProt Q07343); experiment: qHTS Assay for Inhibitors of PDE-IV (AID 607; active = well fitted activation curve with a large enough effect in the main read-out, with a control signal flat, not every such curve was filed as active); conditions: HEK293 ACTOne CNG channel cells, membrane potential fluorescence; series mostly up to 22.9 µM
# How it was run: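 HEK293 ACTOne cells with CNG channel (1000/well), endogenous PDE4; membrane potential dye, compounds up to 22.9 uM final. Fluorescence Ex 535/Em 590; RO 20-1724 (100 uM final) as reference.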
# [8] = molecular target: Cytochrome P450 2C9 (Homo sapiens) (UniProt P11712); experiment: qHTS Assay for Inhibitors and Substrates of Cytochrome P450 2C9 (AID 883); conditions: recombinant CYP2C9, luciferin-H luminescence, 60 min; series mostly up to 57.1 µM; also: nearly all actives have a fitted effect of over 60% in size; also: potency is read from the fitted curve at half-maximal effect
# How it was run: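 Inhibition of CYP2C9 is scored as loss of luminescence, with 57uM sulphaphenazole defining 100% inhibition. Substrate Luciferin-H is used at 100uM, equal to its KM; enzyme at 10nM in 25mM KPO4, 60 min at 37C with NADPH regeneration.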
# [9] = molecular target: Cytochrome P450 3A4 (Homo sapiens) (UniProt P08684); experiment: qHTS Assay for Inhibitors and Substrates of Cytochrome P450 3A4 (AID 884); conditions: recombinant CYP3A4, Luciferin-PPXE luminescence; series mostly up to 57.1 µM; also: nearly all actives have a fitted effect of over 50% in size; also: potency is read from the fitted curve at half-maximal effect
# How it was run: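 Luminescent readout of luciferin produced by CYP3A4 (20 nM) dealkylation of Luciferin-PPXE, 25 uM (its KM). NADPH-driven reaction ran 60 min at RT after 10 min compound preincubation; data scaled to 57 uM ketoconazole as 100% inhibition.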
# [10] = molecular target: Cytochrome P450 3A4 (Homo sapiens) (UniProt P08684); experiment: qHTS Assay for Activators of Cytochrome P450 3A4 (AID 885); conditions: recombinant CYP3A4, Luciferin-PPXE luminescence, 60 min; series mostly up to 57.1 µM; also: nearly all actives have a fitted effect of over 65% in size
# How it was run: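 Human CYP3A4 dealkylates Luciferin-PPXE to luciferin, which luciferase detection converts to light. Substrate was at its KM (25uM), buffer 200mM KPO4, reaction 60 min at RT.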
# [11] = molecular target: Cytochrome P450 2D6 (Homo sapiens) (UniProt P10635); experiment: qHTS Assay for Inhibitors and Substrates of Cytochrome P450 2D6 (AID 891); conditions: recombinant CYP2D6, luciferin-ME EGE luminescence; series mostly up to 57.1 µM; also: nearly all actives have a fitted effect of over 60% in size; also: potency is read from the fitted curve at half-maximal effect;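 as to activity change, negative = inhibition: luciferin methyl ether substrate demethylated by CYP2D6 with NADPH regeneration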
# How it was run: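 Luminescent read-out of luciferin formed by 5 nM human CYP2D6 demethylating 30 uM Luciferin-ME EGE (Km level) over 60 min at room temperature after NADPH regeneration addition. Data normalized to full inhibition by 1.43 uM quinidine.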
# [12] = molecular target: Cytochrome P450 2C19 (Homo sapiens) (UniProt P33261); experiment: qHTS Assay for Inhibitors and Substrates of Cytochrome P450 2C19 (AID 899); conditions: recombinant CYP2C19, luciferin-H EGE luminescence; series mostly up to 57.1 µM; also: nearly all actives have a fitted effect of over 60% in size; also: potency is read from the fitted curve at half-maximal effect
# How it was run: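 5nM enzyme + 10uM Luciferin-H EGE (=KM), 50mM KPO4; cpd pin-transferred, 10 min 37C; NADPH regen, 60 min 37C; stopped w/ luciferin detection reagent, 20 min; luminescence. Normalized to 57uM ketoconazole (AC100).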
# [13] = qHTS Assay for Lipid Storage Modulators (AID 1519; calls by dose curve); conditions: Drosophila S3 cells, BODIPY lipid droplet/cell ratio, laser cytometry, cells loaded with oleic acid
# How it was run: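 Cells seeded at 5,000 per well were treated with compounds over a concentration series and loaded with oleic acid (400 uM, as added). Lipid droplet fluorescence (488 nm excitation, 500-530 nm channel) was read by laser-scanning cytometry and normalized to 20 uM Triacsin C.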
# [14] = molecular target: Dual specificity protein kinase CLK4 (Homo sapiens) (UniProt Q9HAZ1); experiment: qHTS Assay for Inhibitors of CDC-like Kinase 4 (ADP-Glo Assay) (AID 1771); conditions: recombinant CLK4, ADP-Glo luminescence; series mostly up to 80 µM; also: potency is read from the fitted curve at half-maximal effect; nearly all actives have a fitted effect of over 70% in size
# How it was run: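 In this ADP-Glo format, 1 uM ATP and 100 uM RS peptide served as substrates for 25 nM Clk4 in Mg2+/EGTA/DTT/Triton buffer; reactions ran 1 hr at room temperature before luminescent ADP quantification.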
# [15] = molecular target: Dual specificity protein kinase CLK4 (Homo sapiens) (UniProt Q9HAZ1); experiment: qHTS Assay for Inhibitors of CDC-like Kinase 4 (ADP-FP Assay) (AID 1795); conditions: Transcreener ADP fluorescence polarization; series mostly up to 50 µM; also: potency is read from the fitted curve at half-maximal effect; nearly all actives have a fitted effect of over 60% in size
# How it was run: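 Clk4 6.25 nM; RS peptide 100 uM; ATP 1 uM; 25 mM Tris pH 7.5, 10 mM MgCl2; 1 h reaction. ADP detected via antibody/orange tracer FP displacement; TG003 positive control.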
# [16] = molecular target: Ubiquitin carboxyl-terminal hydrolase 1 (Homo sapiens) (UniProt O94782); experiment: Inhibitors of USP1/UAF1: Pilot qHTS (AID 504865); conditions: purified USP1/UAF1, Ub-rhodamine cleavage fluorescence; series mostly up to 54.9 µM;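 also: rhodamine fluorescence freed from ubiquitin-rhodamine substrate followed over time; top concentration of the series differs between compounds; nearly all actives have a fitted effect of over 35% in size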
# How it was run: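 In 50mM HEPES pH 7.8 containing 0.5mM EDTA, 1mM TCEP, 0.1 mg/ml BSA and 0.01% Tween-20, 1nM USP1/UAF1 is exposed to compound for 15 min, then Ub-Rho (150nM final) is added and fluorescence is read over time.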
# [17] = molecular target: Rap guanine nucleotide exchange factor 3 (Homo sapiens) (UniProt O95398); experiment: Confirmatory qHTS for antagonist of cAMP-regulated guanine nucleotide exchange factor 3 (EPAC1) (AID 1645880); conditions: EPAC1 Rap1B-BODIPY-GDP exchange, fluorescence; series mostly up to 115 µM; also: nearly all actives have a fitted effect of over 55% in size
# How it was run: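 Released BODIPY-GDP fluoresces less than Rap1-bound BODIPY-GDP; the signal is followed at 480/540 nm at 5-min intervals over 30 min, after 5 min at room temperature. Reactions contain 100 nM EPAC1, 250 nM RAP1B-BODIPY-GDP and 50 uM GDP; results are normalized to ATA and DMSO.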
# [18] = molecular target: Rap guanine nucleotide exchange factor 3 (Homo sapiens) (UniProt O95398); experiment: Confirmatory qHTS for agonist of cAMP-regulated guanine nucleotide exchange factor 3 (EPAC1) (AID 1645881); conditions: EPAC1 Rap1B BODIPY-GDP exchange fluorescence; series mostly up to 154 µM;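 also: EPAC1 catalysed release of BODIPY-GDP from Rap1B seen as fluorescence loss; nearly all actives have a fitted effect of over 75% in size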
# [19] = molecular target: Rap guanine nucleotide exchange factor 4 (Homo sapiens) (UniProt Q8WZA2); experiment: Confirmatory qHTS for agonist of cAMP-regulated guanine nucleotide exchange factor 4 (EPAC2) (AID 1645884); conditions: EPAC2 GEF activity, Rap1B-BODIPY-GDP fluorescence; series mostly up to 154 µM;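 also: nucleotide exchange releases bodipy-GDP from Rap1 and this lowers its fluorescence; nearly all actives have a fitted effect of over 65% in size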
# [20] = molecular target: Rap guanine nucleotide exchange factor 4 (Homo sapiens) (UniProt Q8WZA2); experiment: Confirmatory qHTS for antagonist of cAMP-regulated guanine nucleotide exchange factor 4 (EPAC2) (AID 1645885); conditions: EPAC2 Rap1B-BODIPY-GDP exchange fluorescence, biochemical; series mostly up to 114 µM; also: nearly all actives have a fitted effect of over 25% in size
# [21] = molecular target: Glucocorticoid receptor (Homo sapiens) (UniProt P04150); experiment: GR-GFP Redistribution (AID 450;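 active = compounds whose dose series gives a full or clear partial fitted curve of increased nuclear translocation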; also: potency is read from the fitted curve at half-maximal effect); conditions: U2OS GR-GFP nuclear translocation, laser cytometry, 2 h
# [22] = Confirmation and Secondary Assay for Modulators of Hemoglobin Beta Chain Splicing at IVS2 705 locus (AID 930); conditions: HeLa EGFP-705 splicing reporter, GFP fluorescence, 48 h; series mostly up to 38.3 µM;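 also: HeLa cells stably expressing the EGFP-705 splicing reporter; GFP fluorescence per well restored by corrected splicing of the IVS2-705 intron in EGFP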
# How it was run: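 First, HeLa EGFP-705 cells are seeded at 500/well in Optimem with 2% FCS and left overnight. Next, compound or DMSO is added for 2 days. Finally wells are laser-scanned and total peak GFP intensity scored.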
# [23] = molecular target: DNA dC->dU-editing enzyme APOBEC-3G (Homo sapiens) (UniProt Q9HC16); experiment: qHTS for inhibitors of Vif-A3G interactions: Validation (AID 588379); conditions: Vif-A3G protein interaction assay; series mostly up to 46.1 µM
# How it was run: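 Yellow fluorescence (Ex 488, Em 500-530) of Vif-coexpressing HeLa A3G-eYFP cells, scanned by Acumen cytometer, reports blocked A3G degradation. Cells plated at 700/well overnight at 37 deg C before compound addition, then a further overnight compound incubation at 37 deg C.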
# [24] = Primary qHTS for small molecule stabilizers of the endoplasmic reticulum resident proteome: Secreted ER Calcium Modulated Protein (SERCaMP) assay (AID 1508630); conditions: SH-SY5Y GLuc-SERCaMP (Gaussia luciferase released on ER calcium loss) secretion, thapsigargin, luminescence; series mostly up to 38.4 µM
# How it was run: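 The SH-SY5Y reporter protocol was run at 3 concentrations up to 38.3 uM (primary) or 11 concentrations (follow-up): 16 h compound, 100 nM thapsigargin for 4 h, then extracellular luciferase luminescence.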
# [25] = measured here: cell count channel max response
# [26] = measured here: lipid channel max response
# Chain of Cytochrome P450 2D6 (Homo sapiens) (P10635 whole entry, looked up): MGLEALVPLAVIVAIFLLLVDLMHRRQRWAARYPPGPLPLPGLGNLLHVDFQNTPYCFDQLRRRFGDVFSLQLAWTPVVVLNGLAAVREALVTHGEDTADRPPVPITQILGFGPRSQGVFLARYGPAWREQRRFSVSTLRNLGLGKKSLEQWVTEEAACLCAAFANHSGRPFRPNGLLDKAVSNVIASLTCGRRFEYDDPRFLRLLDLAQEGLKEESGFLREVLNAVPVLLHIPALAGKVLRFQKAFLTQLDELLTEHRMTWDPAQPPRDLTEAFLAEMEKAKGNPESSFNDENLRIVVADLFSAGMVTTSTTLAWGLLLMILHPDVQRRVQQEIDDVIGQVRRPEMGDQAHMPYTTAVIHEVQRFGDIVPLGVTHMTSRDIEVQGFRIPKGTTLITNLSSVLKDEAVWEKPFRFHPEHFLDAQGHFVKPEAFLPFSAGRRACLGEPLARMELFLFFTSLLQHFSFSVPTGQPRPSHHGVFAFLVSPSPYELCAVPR
# Chain of 3',5'-cyclic-AMP phosphodiesterase 4B (Homo sapiens) (Q07343 whole entry, looked up): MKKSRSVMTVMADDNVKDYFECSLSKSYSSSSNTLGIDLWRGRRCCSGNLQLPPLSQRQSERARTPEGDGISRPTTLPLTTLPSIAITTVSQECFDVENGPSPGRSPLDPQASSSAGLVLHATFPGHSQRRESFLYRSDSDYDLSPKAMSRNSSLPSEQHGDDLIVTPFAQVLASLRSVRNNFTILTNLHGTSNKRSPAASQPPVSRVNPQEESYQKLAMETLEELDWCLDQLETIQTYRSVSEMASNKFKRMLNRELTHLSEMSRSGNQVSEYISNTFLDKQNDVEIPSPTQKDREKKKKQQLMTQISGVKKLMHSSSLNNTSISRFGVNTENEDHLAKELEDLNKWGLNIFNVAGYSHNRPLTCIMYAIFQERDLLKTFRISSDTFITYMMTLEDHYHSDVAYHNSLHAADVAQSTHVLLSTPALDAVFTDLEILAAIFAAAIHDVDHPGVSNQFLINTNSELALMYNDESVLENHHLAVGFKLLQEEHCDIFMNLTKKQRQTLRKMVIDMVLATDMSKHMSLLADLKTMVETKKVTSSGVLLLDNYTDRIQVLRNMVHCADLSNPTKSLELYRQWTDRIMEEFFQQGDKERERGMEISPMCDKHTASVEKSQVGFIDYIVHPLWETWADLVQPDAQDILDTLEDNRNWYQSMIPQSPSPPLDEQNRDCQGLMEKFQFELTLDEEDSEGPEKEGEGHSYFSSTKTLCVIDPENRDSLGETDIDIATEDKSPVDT
# Chain of Cytochrome P450 3A4 (Homo sapiens) (P08684 whole entry, looked up): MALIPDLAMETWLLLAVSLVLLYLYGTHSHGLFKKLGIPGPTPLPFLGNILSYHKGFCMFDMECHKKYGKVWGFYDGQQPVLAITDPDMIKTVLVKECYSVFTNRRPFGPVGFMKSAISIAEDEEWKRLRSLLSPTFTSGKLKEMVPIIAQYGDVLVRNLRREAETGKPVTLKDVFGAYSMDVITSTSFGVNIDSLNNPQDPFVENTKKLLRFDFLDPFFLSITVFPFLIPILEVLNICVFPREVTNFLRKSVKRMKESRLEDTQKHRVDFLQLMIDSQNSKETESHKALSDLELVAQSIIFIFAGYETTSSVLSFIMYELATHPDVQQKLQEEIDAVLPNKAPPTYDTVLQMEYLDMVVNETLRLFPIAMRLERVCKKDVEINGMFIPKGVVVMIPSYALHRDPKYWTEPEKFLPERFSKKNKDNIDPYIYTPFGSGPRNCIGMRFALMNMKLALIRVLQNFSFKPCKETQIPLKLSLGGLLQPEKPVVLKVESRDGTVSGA
# Chain of Rap guanine nucleotide exchange factor 4 (Homo sapiens) (Q8WZA2 whole entry, looked up): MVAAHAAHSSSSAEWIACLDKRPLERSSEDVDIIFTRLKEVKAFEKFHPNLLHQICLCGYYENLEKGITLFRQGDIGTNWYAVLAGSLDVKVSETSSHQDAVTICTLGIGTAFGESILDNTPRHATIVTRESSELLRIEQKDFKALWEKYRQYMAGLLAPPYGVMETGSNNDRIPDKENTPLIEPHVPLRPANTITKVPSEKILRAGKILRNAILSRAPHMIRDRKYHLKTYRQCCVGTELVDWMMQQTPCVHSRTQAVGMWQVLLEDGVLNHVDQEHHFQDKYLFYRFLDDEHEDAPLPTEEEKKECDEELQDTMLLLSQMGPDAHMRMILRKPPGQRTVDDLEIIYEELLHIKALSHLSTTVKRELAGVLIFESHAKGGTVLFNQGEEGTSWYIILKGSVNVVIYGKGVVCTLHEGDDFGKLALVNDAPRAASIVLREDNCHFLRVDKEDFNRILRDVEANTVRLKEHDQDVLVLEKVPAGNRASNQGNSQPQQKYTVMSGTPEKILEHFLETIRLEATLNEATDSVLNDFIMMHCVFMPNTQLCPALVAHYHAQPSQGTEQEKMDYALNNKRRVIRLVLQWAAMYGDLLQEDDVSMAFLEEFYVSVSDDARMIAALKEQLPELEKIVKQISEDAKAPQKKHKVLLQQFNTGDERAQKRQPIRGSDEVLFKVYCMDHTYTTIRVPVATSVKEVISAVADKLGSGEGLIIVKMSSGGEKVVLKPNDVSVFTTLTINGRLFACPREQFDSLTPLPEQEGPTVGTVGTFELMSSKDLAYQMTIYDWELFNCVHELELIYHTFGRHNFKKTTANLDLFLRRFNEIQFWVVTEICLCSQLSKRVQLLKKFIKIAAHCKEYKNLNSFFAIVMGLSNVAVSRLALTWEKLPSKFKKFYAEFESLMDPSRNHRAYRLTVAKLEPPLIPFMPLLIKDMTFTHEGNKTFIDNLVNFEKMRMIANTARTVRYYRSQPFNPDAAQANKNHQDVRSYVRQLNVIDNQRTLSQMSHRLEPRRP
# Chain of Rap guanine nucleotide exchange factor 3 (Homo sapiens) (O95398 whole entry, looked up): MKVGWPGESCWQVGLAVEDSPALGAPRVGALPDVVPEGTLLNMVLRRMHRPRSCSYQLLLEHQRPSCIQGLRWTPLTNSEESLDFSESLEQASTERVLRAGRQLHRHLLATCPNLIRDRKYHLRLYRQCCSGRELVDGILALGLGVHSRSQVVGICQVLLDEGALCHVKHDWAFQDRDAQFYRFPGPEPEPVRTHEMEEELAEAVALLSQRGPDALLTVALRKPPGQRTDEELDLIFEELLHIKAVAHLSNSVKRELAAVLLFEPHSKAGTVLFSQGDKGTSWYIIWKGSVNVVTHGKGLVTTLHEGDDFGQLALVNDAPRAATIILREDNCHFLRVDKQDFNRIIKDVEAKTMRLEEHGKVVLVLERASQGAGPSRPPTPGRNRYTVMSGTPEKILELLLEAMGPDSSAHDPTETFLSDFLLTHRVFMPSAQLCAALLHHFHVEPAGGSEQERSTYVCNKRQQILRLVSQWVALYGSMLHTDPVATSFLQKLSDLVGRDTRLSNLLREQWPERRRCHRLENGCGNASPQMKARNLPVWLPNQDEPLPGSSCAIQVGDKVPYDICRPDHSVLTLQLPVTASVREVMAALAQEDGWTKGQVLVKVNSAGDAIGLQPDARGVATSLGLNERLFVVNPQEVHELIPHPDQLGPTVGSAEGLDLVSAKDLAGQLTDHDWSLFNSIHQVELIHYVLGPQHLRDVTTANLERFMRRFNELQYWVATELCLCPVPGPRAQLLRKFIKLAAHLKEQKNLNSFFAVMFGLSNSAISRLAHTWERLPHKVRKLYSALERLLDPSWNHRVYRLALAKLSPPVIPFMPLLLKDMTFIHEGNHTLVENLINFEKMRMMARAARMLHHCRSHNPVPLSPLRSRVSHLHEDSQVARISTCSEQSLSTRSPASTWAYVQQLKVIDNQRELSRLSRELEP
# Chain of Ubiquitin carboxyl-terminal hydrolase 1 (Homo sapiens) (O94782 whole entry, looked up): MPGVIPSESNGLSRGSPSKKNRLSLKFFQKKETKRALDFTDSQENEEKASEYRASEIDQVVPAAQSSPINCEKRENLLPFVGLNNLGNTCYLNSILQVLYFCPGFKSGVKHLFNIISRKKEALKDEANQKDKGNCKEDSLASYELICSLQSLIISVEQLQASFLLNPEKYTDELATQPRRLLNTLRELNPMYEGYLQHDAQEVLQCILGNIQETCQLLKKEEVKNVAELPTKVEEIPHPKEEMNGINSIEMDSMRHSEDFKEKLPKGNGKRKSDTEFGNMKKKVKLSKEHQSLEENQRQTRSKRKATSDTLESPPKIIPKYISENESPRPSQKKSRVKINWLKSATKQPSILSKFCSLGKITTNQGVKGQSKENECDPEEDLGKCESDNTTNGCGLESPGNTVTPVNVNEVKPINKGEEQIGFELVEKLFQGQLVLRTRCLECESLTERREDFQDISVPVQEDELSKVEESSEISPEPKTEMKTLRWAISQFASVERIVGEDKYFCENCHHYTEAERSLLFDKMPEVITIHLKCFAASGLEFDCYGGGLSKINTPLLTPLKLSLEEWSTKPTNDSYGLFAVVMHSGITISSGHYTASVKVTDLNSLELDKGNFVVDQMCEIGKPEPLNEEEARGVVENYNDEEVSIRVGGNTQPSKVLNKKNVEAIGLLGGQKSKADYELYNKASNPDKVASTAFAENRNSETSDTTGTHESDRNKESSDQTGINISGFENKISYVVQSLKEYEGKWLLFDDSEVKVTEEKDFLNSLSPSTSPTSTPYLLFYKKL
# Chain of Cytochrome P450 2C9 (Homo sapiens) (P11712 whole entry, looked up): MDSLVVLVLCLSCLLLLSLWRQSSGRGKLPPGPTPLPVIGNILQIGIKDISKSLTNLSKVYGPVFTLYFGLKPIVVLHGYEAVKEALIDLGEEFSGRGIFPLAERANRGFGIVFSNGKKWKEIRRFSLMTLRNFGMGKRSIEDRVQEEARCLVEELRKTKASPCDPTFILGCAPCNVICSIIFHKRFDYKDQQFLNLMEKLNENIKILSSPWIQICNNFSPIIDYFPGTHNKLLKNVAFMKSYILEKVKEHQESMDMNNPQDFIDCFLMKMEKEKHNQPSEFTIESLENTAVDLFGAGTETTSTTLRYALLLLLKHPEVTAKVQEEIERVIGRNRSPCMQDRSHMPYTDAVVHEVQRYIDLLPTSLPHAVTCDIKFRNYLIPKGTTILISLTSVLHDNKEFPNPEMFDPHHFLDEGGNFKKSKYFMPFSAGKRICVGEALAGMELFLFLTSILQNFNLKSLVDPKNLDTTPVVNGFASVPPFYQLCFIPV
smiles,measurement,setting,value
COc1ccc2[nH]cc(CCNc3ncnc4ccc(-c5ccc6c(c5)OCO6)cc34)c2c1,Potency,[1],> 11.4 µM (inactive)
same,Potency,[2],631 nM (active)
same,"activity change, negative = inhibition",[3],-23.8% (inactive)
same,"activity, negative = inhibition",[4],-24.8% (inactive)
same,Potency,[5],> 46 µM (inactive)
same,Potency,[6],inactive
same,Potency,[7],inactive
same,Potency,[8],126 nM (active)
same,Potency,[9],2 µM (active)
same,Potency,[10],inactive
same,Potency,[11],2.51 µM (active)
same,Potency,[12],1.58 µM (active)
same,"activity change, negative = inhibition",[13]; at 57.5 µM (top of the series),2.76% (inactive)
same,max response,[13]; [25],-4.39%
same,max response,[13]; [26],-5.39%
same,Potency,[14],282 nM (active)
same,Potency,[15],70.8 nM (active)
same,Potency,[16],inactive
same,Potency,[17],inactive
same,Potency,[18],inactive
same,Potency,[19],inactive
same,Potency,[20],inactive
COc1cc2ccc(=O)oc2cc1O,Potency,[2],5.01 µM (active) and 12.6 µM (active)
same,Potency,[21],> 20.6 µM (inactive) and > 46 µM (inactive)
same,Potency,[5],> 20.6 µM (inactive) and > 46 µM (inactive)
same,Potency,[6],inactive
same,Potency,[7],inactive
same,Potency,[8],inactive
same,Potency,[9],inactive
same,Potency,[11],inactive
same,Potency,[12],inactive
same,outcome,[22],inactive
same,"activity change, negative = inhibition",[13]; at 25.7 µM (top of the series),-4.36% (inactive)
same,"activity change, negative = inhibition",[13]; at 57.5 µM (top of the series),6.76% (inactive)
same,max response,[13]; [25],-18% and -2.53%
same,max response,[13]; [26],-21.2% and 0.189%
same,Potency,[16],inactive
same,outcome,[23],inactive
same,Potency,[17],inactive
same,Potency,[18],inactive
same,Potency,[19],inactive
same,Potency,[20],inactive
Cc1cc(C)c(S(=O)(=O)Nc2ccccc2C(F)(F)F)c(C)c1,Potency,[2],31600 nM (active)
same,Potency,[21],> 46 µM (inactive)
same,Potency,[5],> 46 µM (inactive)
same,Potency,[9],2.51 µM (active)
same,Potency,[10],inactive
same,Potency,[11],6.31 µM (active)
same,outcome,[23],inactive
same,outcome,[24],inactive
N[C@@H](C(=O)O)c1ccc(O)c(C(=O)O)c1,Potency,[21],> 46 µM (inactive)
same,Potency,[5],> 46 µM (inactive)
same,Potency,[6],inactive
same,Potency,[7],inactive
same,Potency,[8],inactive
same,Potency,[16],inactive
same,outcome,[23],inactive
same,outcome,[24],inactive
